Laboratory results taken from the supplement of paper PMC11732987, “Enantioselective OTUD7B fragment discovery through chemoproteomics screening and high-throughput optimisation” (Communications Chemistry, 2025).

Columns and labels:
Experiment in all cases: log2 ratio of Biotin-Ahx-Ub-VS probe labelling (fragment/DMSO); higher = less target engagement (more negative = stronger competition), active = hit call of the paper (q ≤ 0.05, log2 ratio ≤ -1)
Settings in all cases: compound concentration: 200 uM; treatment time: 3 h
[1] = biological target: T1, USP19 (UniProt O94966)
T1 sequence (whole entry): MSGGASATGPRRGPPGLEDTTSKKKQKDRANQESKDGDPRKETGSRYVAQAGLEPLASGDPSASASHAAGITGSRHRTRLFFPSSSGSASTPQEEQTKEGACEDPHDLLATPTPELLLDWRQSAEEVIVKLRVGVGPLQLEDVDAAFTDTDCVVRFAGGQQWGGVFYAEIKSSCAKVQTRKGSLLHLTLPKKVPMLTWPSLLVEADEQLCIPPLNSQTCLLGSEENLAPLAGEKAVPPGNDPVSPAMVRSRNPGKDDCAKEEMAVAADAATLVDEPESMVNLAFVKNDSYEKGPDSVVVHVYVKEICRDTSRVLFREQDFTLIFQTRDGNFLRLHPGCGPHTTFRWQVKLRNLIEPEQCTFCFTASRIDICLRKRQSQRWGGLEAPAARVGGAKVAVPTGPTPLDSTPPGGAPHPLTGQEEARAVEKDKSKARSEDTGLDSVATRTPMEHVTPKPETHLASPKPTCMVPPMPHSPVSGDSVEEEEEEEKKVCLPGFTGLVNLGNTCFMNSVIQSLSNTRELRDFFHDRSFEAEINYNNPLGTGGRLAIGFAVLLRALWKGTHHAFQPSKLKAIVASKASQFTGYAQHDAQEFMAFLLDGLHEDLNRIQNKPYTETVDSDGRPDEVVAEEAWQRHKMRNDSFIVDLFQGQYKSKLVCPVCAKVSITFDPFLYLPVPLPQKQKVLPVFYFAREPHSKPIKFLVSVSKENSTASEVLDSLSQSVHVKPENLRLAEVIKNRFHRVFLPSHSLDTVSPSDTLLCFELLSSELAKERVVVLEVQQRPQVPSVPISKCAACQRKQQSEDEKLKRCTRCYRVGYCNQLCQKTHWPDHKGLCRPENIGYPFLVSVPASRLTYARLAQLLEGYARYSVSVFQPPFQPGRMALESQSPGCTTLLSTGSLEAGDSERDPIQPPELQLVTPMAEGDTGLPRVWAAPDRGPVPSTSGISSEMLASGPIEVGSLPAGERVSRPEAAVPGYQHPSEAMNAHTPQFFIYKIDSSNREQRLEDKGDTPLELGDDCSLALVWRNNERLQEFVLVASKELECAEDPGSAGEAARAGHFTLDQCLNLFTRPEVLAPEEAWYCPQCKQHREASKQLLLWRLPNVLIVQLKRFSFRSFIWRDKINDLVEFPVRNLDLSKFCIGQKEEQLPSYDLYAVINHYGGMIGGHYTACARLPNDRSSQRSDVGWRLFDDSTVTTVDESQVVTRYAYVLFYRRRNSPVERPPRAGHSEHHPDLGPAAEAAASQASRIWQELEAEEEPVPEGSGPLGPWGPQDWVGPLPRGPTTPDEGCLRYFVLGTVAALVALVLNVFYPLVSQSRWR
Method in brief: (§1)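 Global-median-normalised Spectronaut label-free quantities were compared by unpaired t-test, and values are average log2 ratios of fragment over vehicle. Only proteins with ≥2 unique peptides were used. HEK293T lysate (495 µg per sample) was treated in triplicate with fragment at 200 µM or vehicle for 3 h and then with Biotin-Ahx-Ub-VS at 0.5 µM final for 1 h. Labelled DUBs were then NeutrAvidin-enriched, digested with LysC and trypsin, and run by diaPASEF LC-MS/MS.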

[2] = biological target: USP24 (UniProt Q9UPU5)
Method in brief: as §1

[3] = biological target: T2, USP25 (UniProt Q9UHP3)
T2 sequence (whole entry): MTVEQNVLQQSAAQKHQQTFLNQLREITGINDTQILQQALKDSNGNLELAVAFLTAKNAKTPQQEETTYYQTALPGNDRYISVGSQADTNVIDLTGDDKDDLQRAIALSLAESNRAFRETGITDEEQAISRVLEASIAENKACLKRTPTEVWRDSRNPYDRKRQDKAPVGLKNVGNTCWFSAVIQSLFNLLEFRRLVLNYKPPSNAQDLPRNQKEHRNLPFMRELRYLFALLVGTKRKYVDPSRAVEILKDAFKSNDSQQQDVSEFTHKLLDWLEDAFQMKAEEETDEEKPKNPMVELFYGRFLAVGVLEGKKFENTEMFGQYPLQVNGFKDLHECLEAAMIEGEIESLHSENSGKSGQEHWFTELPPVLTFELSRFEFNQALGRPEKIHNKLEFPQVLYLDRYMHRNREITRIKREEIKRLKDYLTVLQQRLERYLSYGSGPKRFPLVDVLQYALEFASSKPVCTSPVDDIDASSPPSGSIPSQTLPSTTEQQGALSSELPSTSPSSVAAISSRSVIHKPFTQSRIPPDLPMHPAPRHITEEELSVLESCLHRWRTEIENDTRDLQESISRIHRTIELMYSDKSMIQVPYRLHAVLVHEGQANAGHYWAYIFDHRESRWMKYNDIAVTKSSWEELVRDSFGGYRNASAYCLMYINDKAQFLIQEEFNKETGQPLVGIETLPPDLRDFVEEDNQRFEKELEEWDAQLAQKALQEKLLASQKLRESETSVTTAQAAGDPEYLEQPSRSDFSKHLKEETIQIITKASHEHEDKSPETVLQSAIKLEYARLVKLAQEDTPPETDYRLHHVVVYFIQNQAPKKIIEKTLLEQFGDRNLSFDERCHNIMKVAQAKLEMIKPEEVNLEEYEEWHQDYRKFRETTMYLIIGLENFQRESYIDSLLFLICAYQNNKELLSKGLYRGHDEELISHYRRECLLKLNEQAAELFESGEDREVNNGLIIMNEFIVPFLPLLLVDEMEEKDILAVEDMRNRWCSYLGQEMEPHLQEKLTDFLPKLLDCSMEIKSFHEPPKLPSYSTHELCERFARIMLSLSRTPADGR
Method in brief: as §1

[4] = biological target: T3, USP28 (UniProt Q96RU2)
T3 sequence (whole entry): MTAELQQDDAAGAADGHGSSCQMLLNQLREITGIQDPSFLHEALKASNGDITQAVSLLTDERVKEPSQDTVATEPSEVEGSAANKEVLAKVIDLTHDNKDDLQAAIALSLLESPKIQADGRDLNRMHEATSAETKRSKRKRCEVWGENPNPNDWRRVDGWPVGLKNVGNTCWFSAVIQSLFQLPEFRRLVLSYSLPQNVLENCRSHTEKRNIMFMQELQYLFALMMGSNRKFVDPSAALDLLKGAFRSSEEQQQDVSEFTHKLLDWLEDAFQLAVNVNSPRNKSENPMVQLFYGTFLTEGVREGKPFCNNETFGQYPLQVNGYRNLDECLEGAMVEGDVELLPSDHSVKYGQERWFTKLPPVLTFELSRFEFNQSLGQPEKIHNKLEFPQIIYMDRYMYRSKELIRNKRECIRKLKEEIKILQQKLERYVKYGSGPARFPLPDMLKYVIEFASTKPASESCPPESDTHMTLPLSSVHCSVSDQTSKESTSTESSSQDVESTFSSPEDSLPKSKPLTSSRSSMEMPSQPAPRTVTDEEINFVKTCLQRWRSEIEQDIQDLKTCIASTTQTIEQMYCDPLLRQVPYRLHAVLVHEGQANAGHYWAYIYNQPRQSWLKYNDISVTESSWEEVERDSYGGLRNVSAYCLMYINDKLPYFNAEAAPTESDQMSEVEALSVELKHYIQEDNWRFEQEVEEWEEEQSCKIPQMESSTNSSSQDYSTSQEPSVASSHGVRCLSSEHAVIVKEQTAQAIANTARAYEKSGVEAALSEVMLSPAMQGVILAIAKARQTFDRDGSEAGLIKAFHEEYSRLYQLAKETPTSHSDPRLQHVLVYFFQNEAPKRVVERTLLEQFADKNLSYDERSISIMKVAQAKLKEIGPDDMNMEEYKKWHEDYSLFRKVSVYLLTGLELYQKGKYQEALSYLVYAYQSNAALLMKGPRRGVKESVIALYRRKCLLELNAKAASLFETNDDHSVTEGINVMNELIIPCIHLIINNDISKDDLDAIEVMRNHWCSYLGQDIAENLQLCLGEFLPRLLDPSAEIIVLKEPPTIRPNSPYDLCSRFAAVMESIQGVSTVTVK
Method in brief: as §1

Measured: log2 ratio of Biotin-Ahx-Ub-VS probe labelling

Chain of USP24 (Q9UPU5 whole entry): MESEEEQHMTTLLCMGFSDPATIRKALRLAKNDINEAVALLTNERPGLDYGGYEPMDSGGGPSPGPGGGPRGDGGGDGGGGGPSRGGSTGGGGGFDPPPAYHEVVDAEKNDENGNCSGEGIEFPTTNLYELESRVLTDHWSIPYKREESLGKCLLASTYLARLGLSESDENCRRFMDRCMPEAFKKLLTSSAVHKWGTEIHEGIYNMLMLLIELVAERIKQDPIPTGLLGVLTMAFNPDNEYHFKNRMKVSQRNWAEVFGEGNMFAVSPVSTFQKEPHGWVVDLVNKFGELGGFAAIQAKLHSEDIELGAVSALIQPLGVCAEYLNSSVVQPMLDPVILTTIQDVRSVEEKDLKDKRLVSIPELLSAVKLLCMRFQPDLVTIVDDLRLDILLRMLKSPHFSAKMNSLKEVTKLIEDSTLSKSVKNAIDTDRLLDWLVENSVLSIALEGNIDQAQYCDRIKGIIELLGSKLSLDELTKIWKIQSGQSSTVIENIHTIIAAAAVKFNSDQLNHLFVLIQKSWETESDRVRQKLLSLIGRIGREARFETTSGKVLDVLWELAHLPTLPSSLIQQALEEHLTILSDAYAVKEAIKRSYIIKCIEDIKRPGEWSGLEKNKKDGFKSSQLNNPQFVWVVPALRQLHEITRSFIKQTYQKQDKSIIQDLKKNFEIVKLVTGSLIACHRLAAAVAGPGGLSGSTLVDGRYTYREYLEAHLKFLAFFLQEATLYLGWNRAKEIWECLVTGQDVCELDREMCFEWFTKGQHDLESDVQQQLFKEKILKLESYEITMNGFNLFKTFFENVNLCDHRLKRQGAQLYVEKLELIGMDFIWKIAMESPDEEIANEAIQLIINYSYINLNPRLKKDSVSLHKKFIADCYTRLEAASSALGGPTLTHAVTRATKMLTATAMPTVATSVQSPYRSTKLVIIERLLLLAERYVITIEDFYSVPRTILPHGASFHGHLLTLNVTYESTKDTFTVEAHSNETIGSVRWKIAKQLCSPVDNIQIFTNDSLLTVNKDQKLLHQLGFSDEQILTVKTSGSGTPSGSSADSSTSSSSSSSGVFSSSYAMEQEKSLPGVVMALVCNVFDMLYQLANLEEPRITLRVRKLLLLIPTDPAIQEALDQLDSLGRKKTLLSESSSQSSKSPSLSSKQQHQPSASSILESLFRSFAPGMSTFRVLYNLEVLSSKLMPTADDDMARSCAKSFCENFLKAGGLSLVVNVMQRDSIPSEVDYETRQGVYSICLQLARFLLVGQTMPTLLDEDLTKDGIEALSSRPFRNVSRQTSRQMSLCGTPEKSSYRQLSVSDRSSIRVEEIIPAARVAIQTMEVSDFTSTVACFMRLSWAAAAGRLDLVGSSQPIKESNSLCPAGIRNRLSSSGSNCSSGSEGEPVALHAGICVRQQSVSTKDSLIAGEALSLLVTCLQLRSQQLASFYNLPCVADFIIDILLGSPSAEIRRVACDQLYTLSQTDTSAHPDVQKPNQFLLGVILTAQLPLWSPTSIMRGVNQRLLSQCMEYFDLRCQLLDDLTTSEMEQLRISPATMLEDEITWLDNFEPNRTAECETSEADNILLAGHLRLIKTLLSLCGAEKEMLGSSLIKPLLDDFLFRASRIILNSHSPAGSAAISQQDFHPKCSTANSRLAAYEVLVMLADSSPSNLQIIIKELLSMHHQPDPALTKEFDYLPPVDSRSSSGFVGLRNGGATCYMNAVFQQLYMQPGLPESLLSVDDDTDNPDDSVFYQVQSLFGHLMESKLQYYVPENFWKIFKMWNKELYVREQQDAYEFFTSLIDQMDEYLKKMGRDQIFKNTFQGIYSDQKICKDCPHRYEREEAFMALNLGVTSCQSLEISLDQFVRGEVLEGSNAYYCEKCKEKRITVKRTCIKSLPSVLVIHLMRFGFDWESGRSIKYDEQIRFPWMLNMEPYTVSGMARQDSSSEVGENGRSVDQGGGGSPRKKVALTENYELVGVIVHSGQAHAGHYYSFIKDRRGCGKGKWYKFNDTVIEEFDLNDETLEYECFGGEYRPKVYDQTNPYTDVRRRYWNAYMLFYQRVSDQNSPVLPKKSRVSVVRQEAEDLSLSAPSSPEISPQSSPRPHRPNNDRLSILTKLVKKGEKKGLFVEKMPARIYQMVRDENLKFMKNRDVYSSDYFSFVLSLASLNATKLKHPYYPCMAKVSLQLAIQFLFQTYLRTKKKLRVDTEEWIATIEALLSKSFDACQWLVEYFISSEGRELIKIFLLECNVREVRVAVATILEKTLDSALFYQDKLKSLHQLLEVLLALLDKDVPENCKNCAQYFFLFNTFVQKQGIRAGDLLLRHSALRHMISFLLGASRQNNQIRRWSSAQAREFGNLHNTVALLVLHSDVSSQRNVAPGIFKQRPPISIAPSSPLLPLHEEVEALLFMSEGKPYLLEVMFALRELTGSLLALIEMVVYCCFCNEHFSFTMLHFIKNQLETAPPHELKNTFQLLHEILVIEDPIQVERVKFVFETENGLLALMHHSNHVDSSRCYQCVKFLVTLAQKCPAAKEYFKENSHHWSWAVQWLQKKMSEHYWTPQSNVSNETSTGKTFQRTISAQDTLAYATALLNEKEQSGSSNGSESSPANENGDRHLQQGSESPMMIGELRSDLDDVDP

O=C(CCl)N1CCCC1c1ccsc1 (centres undefined)
inactive: [1] -0.475 | [2] -0.738 | [3] -0.456 | [4] -0.704
